The nature of experiment [1]: qHTS assay to identify small molecule antagonists of the estrogen receptor alpha (ER-alpha) signaling pathway using the BG1 cell line in the presence of 0.1 nM 17-beta-estradiol - cell viability counter screen (AID 1259241). Note: nearly all actives have a fitted effect of over 40% in size. Note: potency is the fitted concentration of half-maximal effect. The method, boiled down:
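VM7Luc4E2 cells (endogenous full-length ER-alpha, 4xERE-luciferase), cultured 5 days in charcoal-stripped serum, exposed to compounds with 0.1 nM 17beta-estradiol (final) for 22 hr at 37C. Viability read in same wells as live-cell protease fluorescence after 30 min.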

Experiment [2] in a line: qHTS assay to identify small molecule antagonists of the androgen receptor (AR) signaling pathway using the MDA cell line in the presence of 0.5 nM R1881 - cell viability counter screen (AID 1259242). Note: nearly all actives have a fitted effect of over 45% in size. Note: potency is the fitted concentration of half-maximal effect. The method, boiled down:
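Human breast carcinoma MDA-kb2 cells, cultured without CO2, receive compounds alongside 0.5 nM (final) R1881 agonist. After 16 hr at 37C, viability is taken as live-cell protease signal.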
A general note: In qHTS, concentration-response curves come from the screen itself.

The target in experiment [3] is Androgen receptor (Homo sapiens) (UniProt P10275). As to the kind of experiment: qHTS assay to identify small molecule antagonists of the androgen receptor (AR) signaling pathway using the MDA cell line in the presence of 0.5 nM R1881 (AID 1259243). Note: nearly all actives have a fitted effect of over 50% in size. Note: potency is the fitted concentration of half-maximal effect. The gist of the method:
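Cells: MDA-kb2 (MMTV-luc). Stimulus: 0.5 nM R1881. Time: 16 hr, 37C, no CO2. Detection: ONE-Glo luminescence after 30 min at RT.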

Experiment [4] in a line: qHTS assay to identify small molecule HDAC inhibitors (AID 1259364).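 Note: wild-type HCT-116 cells with endogenous class I/II HDAC activity; top concentration of the series differs between compounds; nearly all actives have a fitted effect of over 45% in size.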 The method, boiled down:
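After a 2 hr compound incubation (37C, 5% CO2), HCT-116 cells seeded at 1,500/well the day before received HDAC-Glo reagent; signal read as luminescence after 30 min at room temperature.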

A short description of experiment [5]: qHTS assay to identify small molecule HDAC inhibitors - cell viability counter screen (AID 1259365). Note: nearly all actives have a fitted effect of over 50% in size. Note: potency is the fitted concentration of half-maximal effect. The method, boiled down: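 Wild-type HCT-116 cells, 1,500/well, cultured overnight, then compound-treated 2 h at 37 C. Viability measured as ATP luminescence with CellTiter-Glo after 30 min at room temperature.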
Experiment [6] is described as follows: qHTS assay to identify small molecule agonists of the sonic hedgehog signaling (Shh) pathway - cell viability counter screen (AID 1259366). Note: nearly all actives have a fitted effect of over 50% in size. Note: potency is the fitted concentration of half-maximal effect. The method, boiled down:
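NIH/3T3-derived Gli1-Luc reporter cells, 2,000 per well, received compound after 4 h and were treated about 23 h at 37C. Viability measured in the same wells by CellTiter-Fluor fluorescence after 1 h.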

A short description of experiment [7]: qHTS assay to identify small molecule antagonists of the sonic hedgehog signaling (Shh) pathway - cell viability counter screen (AID 1259367). Note: nearly all actives have a fitted effect of over 55% in size. Note: potency is the fitted concentration of half-maximal effect. The method, boiled down: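 Tox21 library chemicals were tested on a Gli1-Luc NIH/3T3 clone (2,000 cells/well) stimulated by conditioned medium; viability was quantified as fluorescence from CellTiter-Fluor reagent added at 23 hr.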

The nature of experiment [8]: qHTS assay to identify small molecule agonists of the sonic hedgehog signaling (Shh) pathway (AID 1259368; calls by dose curve;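 note: NIH/3T3-derived 3T3Gli1-Luc cells carrying a stable Gli1-driven firefly luciferase reporter; series mostly up to about 92 µM; nearly all actives have a fitted effect of over 15% in size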). The gist of the method: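 Stable NIH/3T3 Gli1-Luc reporter clone; 24 hr cpd exposure after a 4 hr settling period; luminescence endpoint.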
Experiment [9] is described as follows: qHTS assay to identify small molecule antagonists of the sonic hedgehog signaling (Shh) pathway (AID 1259369; calls by dose curve; note: nearly all actives have a fitted effect of over 45% in size; note: potency is the fitted concentration of half-maximal effect). The method, boiled down:
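Gli1 transcriptional reporter (firefly Luc) in NIH/3T3 background, conditioned-medium activated. 24hr exposure, luminescence endpoint.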

Experiment [10] can be described thus: qHTS assay to identify small molecule agonists of the estrogen receptor beta (ER-beta) signaling pathway - cell viability counter screen (AID 1259380). Note: nearly all actives have a fitted effect of over 30% in size. Note: potency is the fitted concentration of half-maximal effect. The gist of the method:
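In this qHTS counter screen, HEK293T cells carrying an ER-beta/UAS beta-lactamase reporter, grown in 2% charcoal-stripped FBS, received compound for 16 hr; ATP-based CellTiter-Glo luminescence was then read after 30 min at room temperature.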

For experiment [11], the target named is Androgen receptor (Homo sapiens) (UniProt P10275). As to the kind of experiment: qHTS assay to identify small molecule agonists of the androgen receptor (AR) signaling pathway in the presence of an antagonist (AID 1259381; calls by dose curve; note: nearly all actives have a fitted effect of over 15% in size). The gist of the method:
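AR antagonist background: nilutamide 3.0uM final. Cell line: MDA-kb2, MMTV-driven luciferase, responsive to both AR and GR. Exposure 16hr, 37C, no CO2; ONE-Glo luminescence.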

Experiment [12] in a line: qHTS assay to identify small molecule antagonists of the estrogen receptor beta (ER-beta) signaling pathway - cell viability counter screen (AID 1259382). Note: nearly all actives have a fitted effect of over 55% in size. Note: potency is the fitted concentration of half-maximal effect. The method, boiled down: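 HEK293T ER-beta-UAS-bla, 2% charcoal-stripped FBS; compounds + 1nM E2 16 hr 37C; CellTiter-Glo luminescence, 30 min RT.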
Experiment [13] has as its target Estrogen receptor (Homo sapiens) (UniProt P03372). Kind of experiment: qHTS assay to identify small molecule agonists of the estrogen receptor alpha (ER-alpha) signaling pathway in the presence of an antagonist (AID 1259383; calls by dose curve; note: top concentration of the series differs between compounds; nearly all actives have a fitted effect of over 15% in size). The method, boiled down: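 ER-alpha agonism measured under antagonist challenge: 10.0nM ICI-182,780 (final) plus compound, 15 concentrations, 22hr, VM7Luc4E2 ERE-luciferase cells. Read by luminescence.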

The nature of experiment [14]: qHTS assay to identify small molecule agonists or antagonists of the thyroid stimulating hormone receptor (TSHR) signaling pathway - wild type cell line counter screen (AID 1259384; calls by dose curve). The gist of the method: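 Wild-type Hek293 cells, 800/well, 18 h at 37C, then compound with Ro20-1724 for 30 min RT. cAMP by HTRF (cAMP-d2/anti-cAMP cryptate), 1 h RT, fluorescence read. 15 concentrations, triplicates.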

Experiment [15] concerns the target Thyrotropin receptor (Homo sapiens) (UniProt P16473). As to the kind of experiment: qHTS assay to identify small molecule antagonists of the thyroid stimulating hormone receptor (TSHR) signaling pathway (AID 1259385; calls by dose curve; note: nearly all actives have a fitted effect of over 20% in size; note: potency is the fitted concentration of half-maximal effect). The method, boiled down:
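TSHR-HEK293 cells (800/well) plated 18 h, then compounds with Ro20-1724 and TSH at 1.5 ng/mL final, 30 min at room temperature. cAMP quantified by HTRF (cAMP-d2/anti-cAMP-cryptate, 1 h); 15 concentrations in triplicate.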

The nature of experiment [16]: qHTS assay to identify small molecule agonists of the estrogen receptor alpha (ER-alpha) signaling pathway in the presence of an antagonist - cell viability counter screen (AID 1259386). Note: nearly all actives have a fitted effect of over 30% in size. Note: potency is the fitted concentration of half-maximal effect. The method, boiled down:
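Steps: 5-day stripped-FBS culture; seed and incubate 24hr; add ICI-182,780 (10.0nM final); pin 15-point compound titration; incubate 22hr at 37C; add CellTiter-Fluor at 21hr; read fluorescence.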

In experiment [17] the target is Estrogen receptor (Homo sapiens) (UniProt P03372). Kind of experiment: qHTS assay to identify small molecule antagonists of the estrogen receptor alpha (ER-alpha) signaling pathway using the BG1 cell line in the presence of 0.1 nM 17-beta-estradiol (AID 1259244). Note: nearly all actives have a fitted effect of over 50% in size. The method, boiled down: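 Seeding of stripped-serum-adapted VM7Luc4E2 cells, 24 h attachment, compound transfer, then 0.1 nM final 17beta-estradiol; after 22 h incubation, ONE-Glo reagent and luminescence reading.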

A short description of experiment [18]: qHTS assay to identify small molecule agonists of the androgen receptor (AR) signaling pathway in the presence of an antagonist - cell viability counter screen (AID 1259379).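 Note: MDA-kb2 human breast cancer cells carrying an MMTV luciferase reporter; series mostly up to about 92 µM; nearly all actives have a fitted effect of over 25% in size.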 The method, boiled down: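 Counter screen for cell viability run in parallel with the AR agonist-mode luciferase assay. MDA-kb2 cells were co-treated with nilutamide (3.0uM final) and compounds, then incubated 16 hr at 37C, and CellTiter-Fluor fluorescence was measured.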

In experiment [19] the target is Estrogen receptor beta (Homo sapiens) (UniProt Q92731). As to the kind of experiment: qHTS assay to identify small molecule agonists of the estrogen receptor beta (ER-beta) signaling pathway (AID 1259377; active = well fitted activation curve with a large enough effect in the signal ratio in the repeat runs, not every such curve was filed as active; the % refers to the signal ratio). The gist of the method: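 ER-beta-UAS-bla HEK293T cells in medium with 2% charcoal-stripped FBS were exposed to compounds for 16 h at 37C. Beta-lactamase reporter activity was read as fluorescence after 2 h with LiveBLAzer B/G FRET substrate at room temperature.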

Experiment [20] has the same target. As to the kind of experiment: qHTS assay to identify small molecule antagonists of the estrogen receptor beta (ER-beta) signaling pathway (AID 1259378; active = well fitted inhibition curve with a large enough effect in the signal ratio in the repeat runs, not every such curve was filed as active; the % refers to the signal ratio). The gist of the method: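 ER-beta-UAS-bla HEK293T cells in 2% charcoal-stripped FBS medium treated with compound plus 1nM final 17-beta-estradiol for 16 hr at 37C. Beta-lactamase reporter read by FRET substrate fluorescence after 2 hours at room temperature.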

Records with an inconclusive call do not appear. Calls of active or inactive are those of the source. Unless noted, calls come from the whole dose curve; as a rule, active = well fitted curve in the direction sought with a large enough effect in the repeat runs; inconclusive = weak or mixed curves; inactive = no such curve, though single readings can be large; an effect the other way counts as inactive or inconclusive.

Chain of Estrogen receptor beta (Homo sapiens) (Q92731 whole entry, looked up): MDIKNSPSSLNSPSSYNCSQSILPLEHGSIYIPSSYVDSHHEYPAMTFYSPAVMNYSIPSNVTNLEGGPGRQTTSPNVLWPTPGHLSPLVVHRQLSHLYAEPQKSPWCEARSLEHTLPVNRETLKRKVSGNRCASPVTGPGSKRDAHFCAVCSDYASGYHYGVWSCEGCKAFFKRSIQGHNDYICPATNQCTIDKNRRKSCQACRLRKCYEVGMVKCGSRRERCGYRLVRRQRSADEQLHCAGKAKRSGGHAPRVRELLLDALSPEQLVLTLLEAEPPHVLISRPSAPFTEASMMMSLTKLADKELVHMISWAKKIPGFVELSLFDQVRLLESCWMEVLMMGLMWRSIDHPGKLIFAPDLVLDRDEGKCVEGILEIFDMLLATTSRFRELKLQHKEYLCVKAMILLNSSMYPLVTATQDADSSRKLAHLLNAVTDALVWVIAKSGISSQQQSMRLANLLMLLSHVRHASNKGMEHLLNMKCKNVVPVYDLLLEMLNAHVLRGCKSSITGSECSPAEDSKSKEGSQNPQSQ
Chain of Thyrotropin receptor (Homo sapiens) (P16473 whole entry, looked up): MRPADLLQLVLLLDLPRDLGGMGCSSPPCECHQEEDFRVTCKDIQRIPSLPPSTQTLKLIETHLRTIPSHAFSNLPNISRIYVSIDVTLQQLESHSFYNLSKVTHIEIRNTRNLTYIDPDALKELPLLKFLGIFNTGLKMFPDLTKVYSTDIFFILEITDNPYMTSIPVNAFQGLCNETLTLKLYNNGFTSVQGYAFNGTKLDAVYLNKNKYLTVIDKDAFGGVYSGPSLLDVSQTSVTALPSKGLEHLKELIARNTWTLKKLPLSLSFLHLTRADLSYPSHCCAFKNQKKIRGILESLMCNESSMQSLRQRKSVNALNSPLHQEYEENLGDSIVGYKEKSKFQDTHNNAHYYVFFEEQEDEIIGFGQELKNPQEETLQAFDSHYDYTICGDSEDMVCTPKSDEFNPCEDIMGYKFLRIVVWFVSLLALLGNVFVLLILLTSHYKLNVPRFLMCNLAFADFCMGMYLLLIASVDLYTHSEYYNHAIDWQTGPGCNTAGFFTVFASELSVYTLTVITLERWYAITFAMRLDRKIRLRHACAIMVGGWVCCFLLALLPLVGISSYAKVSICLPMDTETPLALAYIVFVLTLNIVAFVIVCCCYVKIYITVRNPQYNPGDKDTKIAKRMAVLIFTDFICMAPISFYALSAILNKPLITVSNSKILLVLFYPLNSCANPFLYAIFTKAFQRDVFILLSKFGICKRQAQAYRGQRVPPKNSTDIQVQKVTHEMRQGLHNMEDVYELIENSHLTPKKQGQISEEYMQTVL
Chain of Androgen receptor (Homo sapiens) (P10275 whole entry, looked up): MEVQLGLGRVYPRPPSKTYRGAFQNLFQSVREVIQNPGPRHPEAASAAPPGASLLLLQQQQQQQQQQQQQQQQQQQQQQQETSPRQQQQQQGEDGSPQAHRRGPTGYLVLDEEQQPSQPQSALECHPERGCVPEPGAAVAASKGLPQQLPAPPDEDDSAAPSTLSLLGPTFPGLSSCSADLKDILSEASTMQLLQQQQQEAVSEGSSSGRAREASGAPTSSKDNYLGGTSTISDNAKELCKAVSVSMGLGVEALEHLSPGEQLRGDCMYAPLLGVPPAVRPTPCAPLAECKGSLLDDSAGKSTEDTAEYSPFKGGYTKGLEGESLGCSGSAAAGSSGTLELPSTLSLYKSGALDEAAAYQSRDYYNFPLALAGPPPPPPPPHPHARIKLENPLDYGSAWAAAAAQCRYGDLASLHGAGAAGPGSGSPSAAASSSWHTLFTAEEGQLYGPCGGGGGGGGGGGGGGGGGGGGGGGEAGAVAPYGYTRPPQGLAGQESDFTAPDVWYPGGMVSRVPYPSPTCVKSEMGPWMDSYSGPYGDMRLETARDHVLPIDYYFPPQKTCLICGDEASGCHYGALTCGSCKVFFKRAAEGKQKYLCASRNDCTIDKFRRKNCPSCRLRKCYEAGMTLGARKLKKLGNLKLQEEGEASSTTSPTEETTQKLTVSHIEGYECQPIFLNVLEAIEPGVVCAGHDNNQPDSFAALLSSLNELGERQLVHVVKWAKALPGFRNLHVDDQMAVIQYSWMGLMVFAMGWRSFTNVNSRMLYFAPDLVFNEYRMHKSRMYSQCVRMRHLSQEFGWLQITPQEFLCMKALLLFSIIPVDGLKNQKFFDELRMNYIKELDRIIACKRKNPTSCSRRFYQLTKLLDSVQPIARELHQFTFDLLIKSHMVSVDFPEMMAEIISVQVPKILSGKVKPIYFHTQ
Chain of Estrogen receptor (Homo sapiens) (P03372 whole entry, looked up): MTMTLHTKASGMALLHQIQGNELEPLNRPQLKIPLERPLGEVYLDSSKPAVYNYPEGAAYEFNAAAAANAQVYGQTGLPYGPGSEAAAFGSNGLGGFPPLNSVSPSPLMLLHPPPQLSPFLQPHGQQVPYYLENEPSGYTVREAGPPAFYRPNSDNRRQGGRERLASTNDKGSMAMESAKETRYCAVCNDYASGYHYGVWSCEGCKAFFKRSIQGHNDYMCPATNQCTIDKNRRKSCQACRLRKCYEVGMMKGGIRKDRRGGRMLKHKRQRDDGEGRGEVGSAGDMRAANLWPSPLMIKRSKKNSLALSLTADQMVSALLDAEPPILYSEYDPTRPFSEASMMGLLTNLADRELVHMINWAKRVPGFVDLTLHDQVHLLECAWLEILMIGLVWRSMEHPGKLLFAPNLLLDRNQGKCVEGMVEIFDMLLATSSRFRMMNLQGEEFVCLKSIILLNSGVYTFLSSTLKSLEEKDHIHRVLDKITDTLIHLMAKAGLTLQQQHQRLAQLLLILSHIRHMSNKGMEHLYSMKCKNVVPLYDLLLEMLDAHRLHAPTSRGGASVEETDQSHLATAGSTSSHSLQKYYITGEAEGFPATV

Take `O=C(CCCCl)c1ccc(F)cc1`: the Potency result in experiment [1], in experiment [2], in experiment [3], in experiment [4], in experiment [5] and in experiment [6] was “inactive” in each case. Also, the Potency result in experiment [7], in experiment [8], in experiment [9], in experiment [10], in experiment [11] and in [12] was “inactive” each time. Further, the Potency result in [13], in [14], in experiment [15] and in experiment [16] was “inactive” throughout.
Regarding `Nc1ccc(Cl)cc1C(=O)c1ccccc1F`, the Potency entry in experiment [1], in [2], in experiment [17], in experiment [4], in experiment [5] and in experiment [6] was “inactive” throughout. In addition, the Potency entry in [7], in experiment [8], in experiment [9], in experiment [18], in [10] and in experiment [12] was “inactive” throughout. Moreover, the Potency entry in experiment [13], in experiment [14] and in experiment [15] was “inactive” in each case. The Potency in experiment [3] is 10.6 µM (active).
Take `O=[N+]([O-])C(Br)Br`: the Potency entry in experiment [1], in experiment [2], in [3], in experiment [4], in [5] and in [6] was “inactive” throughout. The Potency result in experiment [7], in [8], in [9], in experiment [19], in [10] and in experiment [12] was “inactive” each time. Further, the Potency entry in experiment [14] and in [16] was “inactive” each time.
As for `CCOP(=S)(OCC)Oc1cc(C)nc(N(CC)CC)n1`, the Potency entry in [1], in [2], in experiment [4], in experiment [5], in experiment [6] and in experiment [7] was “inactive” in each case. The Potency entry in experiment [8], in [19], in experiment [10], in [11], in experiment [12] and in experiment [13] was “inactive” each time. Besides, the Potency result in experiment [14] and in experiment [16] was “inactive” each time. Moreover, the figures for the Potency in [3] and in [15] were 34.4 µM (active) and 30.6 µM (active), respectively.
Regarding `S=C=Nc1ccccc1`, the Potency entry in [1], in [2], in [3], in experiment [17], in experiment [4] and in experiment [5] was “inactive” throughout. Besides, the Potency result in experiment [6], in [7], in experiment [8], in [9], in experiment [20] and in experiment [18] was “inactive” throughout. Moreover, the Potency result in [11], in experiment [12], in experiment [13] and in experiment [16] was “inactive” throughout.
Take `CC(=O)[O][Pb]([c]1ccccc1)([c]1ccccc1)[c]1ccccc1`: the Potency was 21.7 µM (active) in experiment [1]; 6.11 µM (active) in [2]; 0.969 µM (active) in [3]; 61.1 µM (active) in experiment [5]; 486 nM (active) in [6]; 770 nM (active) in [7]. In addition, the Potency is 386 nM (active) in experiment [9]; 4.86 µM (active) in experiment [10]; 5.45 µM (active) in experiment [12]; 24.3 µM (active) in experiment [15]; 19.3 µM (active) in [16]. Moreover, the Potency result in experiment [8], in experiment [13] and in [14] was “inactive” in each case.
For `CCCCc1ccccc1`, the Potency entry in experiment [1], in experiment [2], in experiment [17], in experiment [4], in experiment [5] and in experiment [6] was “inactive” throughout. In addition, the Potency result in [7], in experiment [8], in experiment [9], in [19], in experiment [20] and in [18] was “inactive” throughout. Further, the Potency entry in experiment [10], in [12], in experiment [13], in [14], in [15] and in experiment [16] was “inactive” in each case.
For the compound `c1ccc2nc(N3CCNCC3)ccc2c1`, the Potency entry in [1], in experiment [2], in [17], in experiment [4], in experiment [5] and in experiment [7] was “inactive” each time. In addition, the Potency result in experiment [8], in experiment [9], in experiment [19], in experiment [18], in [12] and in [13] was “inactive” in each case. Further, the Potency in [10] is 23.7 µM (active).

These data come from PubChem BioAssay (Tox21).
